# Results from PubChem BioAssay (NCATS).
# Calls of active or inactive are those of the source. How the calls were made is not given here.
# System: HIV-1 nucleocapsid protein NCp7 (binding to TG oligonucleotide)
# Assay: HIV Nucleocapsid (AID 346);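 further: potency is for inhibitors that block NC binding and lower polarization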
# Conditions: HIV-1 NC / fluorescein-TGTGTGTG probe, fluorescence polarization
# In short: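 Inhibition of nucleocapsid binding to single-stranded 5'-TGTGTGTG probe (10 nM) was measured by fluorescence polarization after 1 hr at room temperature with 100 nM protein under high-salt, zinc-containing, reducing conditions.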
# Potency means the concentration at half of the fitted maximal effect.
row,Compound,Potency
1,COc1ncc2nc(-c3cccs3)c(=O)n(-c3ccccc3)c2n1,> 4 µM (inactive)
2,CCNc1ncc2ncc(=O)n(CCc3ccccc3)c2n1,> 20 µM (inactive)
3,Cc1nc2cnc(Nc3ccccc3)nc2n(C[C@H]2CCCO2)c1=O,> 20 µM (inactive)
4,O=C(c1cc(C(F)(F)F)cc(C(F)(F)F)c1)N1CCC2(CCCN(c3ccncc3)C2)CC1,> 20 µM (inactive)
5,COc1cccc(-c2ccc3ncnc(NC4CC4)c3c2)c1,> 20 µM (inactive)
6,Cn1cccc1C(=O)N1CCC2(CC1)CN(C(=O)Nc1cccc(C#N)c1)C2,> 20 µM (inactive)
7,Cc1noc(C)c1-c1nc(NC2CCNCC2)c2ccccc2n1,> 20 µM (inactive)
8,CN(C)C(=O)c1ccc(-c2ccc3ncnc(N(C)Cc4ccco4)c3c2)cc1,> 20 µM (inactive)
9,c1nc(N2CCNCC2)c2cc(-c3ccoc3)ccc2n1,> 20 µM (inactive)
10,Cc1cnc(CNc2nc(-c3cccnc3)nc3ccccc23)cn1,> 20 µM (inactive)
11,Cc1nc2cnc(N3CCN(C)CC3)nc2n(C[C@H]2CCCO2)c1=O,> 20 µM (inactive)
12,O=c1c(CCc2ccccc2)nc2cnc(Nc3ccccc3)nc2n1C[C@H]1CCCO1,> 20 µM (inactive)
13,Cn1cccc1C(=O)N1CCC[C@@]2(CCN(c3ccccc3)C2)C1,> 20 µM (inactive)
14,O=C(c1cccc(F)c1)N1CCC2(CC1)CN(c1ccc(-c3ccccc3)cc1)C2,> 20 µM (inactive)
15,COc1ccc(-n2c(=O)c(-c3ccc(Cl)cc3)nc3cnc(N4CCNCC4)nc32)cc1,> 20 µM (inactive)
16,COC(=O)N1CCC2(CCCN(Cc3ccccc3OC)C2)CC1,> 20 µM (inactive)
17,COc1cccc(Nc2ncc3nc(-c4ccc(F)cc4)c(=O)n(C)c3n2)c1,> 4 µM (inactive)
18,COc1ccc(-n2c(=O)c(C)nc3cncnc32)cc1,> 20 µM (inactive)
19,COC(=O)N1CCC2(CCN(Cc3ccc(C#N)cc3)CC2)CC1,> 20 µM (inactive)
20,Cn1cccc1C(=O)N1CCC2(CCCN(c3cccc(-c4ccccc4)c3)C2)CC1,> 20 µM (inactive)

row,Compound,Potency
1,c1ccc(Nc2cc(-c3ccoc3)ncn2)cc1,> 20 µM (inactive)
2,CN1CCN(c2nc(-c3cccc(C#N)c3)nc3ccccc23)CC1,> 20 µM (inactive)
3,COc1ccc(-c2nc3cnc(N4CCN(C)CC4)nc3n(Cc3ccc(F)cc3)c2=O)cc1,> 20 µM (inactive)
4,CN1CCN(c2ncc3nc(-c4ccccc4)c(=O)n(CCc4ccccc4)c3n2)CC1,> 20 µM (inactive)
5,COCCNc1ccnc(-c2ccccc2C(F)(F)F)n1,> 20 µM (inactive)
6,O=C(c1csnn1)N1CCC2(CC1)CN(c1cccc(-c3ccccc3)c1)C2,> 20 µM (inactive)
7,COc1ccccc1-c1ccc2ncnc(NCCNC(C)=O)c2c1,> 20 µM (inactive)
8,CC(=O)N1CCC[C@@]2(CCN(Cc3nccs3)C2)C1,> 20 µM (inactive)
9,CN(C)c1ncc2nc(-c3ccc(F)cc3)c(=O)n(CCC#N)c2n1,> 4 µM (inactive)
10,Cn1cccc1C(=O)N1CCC[C@@]2(CCN(C(=O)Nc3cccc(C#N)c3)C2)C1,> 20 µM (inactive)
11,COCCn1c(=O)c(-c2cccc(C#N)c2)nc2cnc(Oc3ccccc3)nc21,> 20 µM (inactive)
12,Cc1nc2cnc(Oc3ccccc3)nc2n(C2CC2)c1=O,> 20 µM (inactive)
13,COc1cccc(Cn2c(=O)c(-c3cccc(Cl)c3)nc3cncnc32)c1,> 20 µM (inactive)
14,O=c1c(CCc2ccccc2)nc2cnc(N3CCNCC3)nc2n1Cc1ccc(F)cc1,> 20 µM (inactive)
15,O=c1c(-c2ccc(Cl)cc2)nc2cnc(N3CCNCC3)nc2n1-c1ccccc1,> 20 µM (inactive)
16,COc1cccc(-c2nc(NCc3cccnc3)c3ccccc3n2)c1,> 20 µM (inactive)
17,CN(C)C(=O)c1ccc(-c2ccc3ncnc(NCCN4CCOCC4)c3c2)cc1,> 20 µM (inactive)
18,COc1ccccc1CCn1c(=O)c(-c2ccc(F)c(F)c2)nc2cncnc21,> 20 µM (inactive)
19,COCCNc1ncncc1-c1c(C)noc1C,> 20 µM (inactive)
20,FC(F)(F)c1cc(CN2CCC3(CCNCC3)CC2)cc(C(F)(F)F)c1,> 20 µM (inactive)
